Screening data from PubChem.
This excerpt belongs to a sample that is enriched for hits.
KDM5B inhibitor – KDM5B demethylase inhibition | Potency, µM (series often up to 57.7 µM), usual class: inhibitors | 220,000 compounds, 2.6% hits | KDM5B demethylase, FDH-coupled NADH fluorescence (FDH is formaldehyde dehydrogenase) | Q9UGL1; active = well fitted inhibition curve with a large enough effect; note: nearly all actives have a fitted effect of over 70% in size
Target sequence (Q9UGL1 whole entry, looked up): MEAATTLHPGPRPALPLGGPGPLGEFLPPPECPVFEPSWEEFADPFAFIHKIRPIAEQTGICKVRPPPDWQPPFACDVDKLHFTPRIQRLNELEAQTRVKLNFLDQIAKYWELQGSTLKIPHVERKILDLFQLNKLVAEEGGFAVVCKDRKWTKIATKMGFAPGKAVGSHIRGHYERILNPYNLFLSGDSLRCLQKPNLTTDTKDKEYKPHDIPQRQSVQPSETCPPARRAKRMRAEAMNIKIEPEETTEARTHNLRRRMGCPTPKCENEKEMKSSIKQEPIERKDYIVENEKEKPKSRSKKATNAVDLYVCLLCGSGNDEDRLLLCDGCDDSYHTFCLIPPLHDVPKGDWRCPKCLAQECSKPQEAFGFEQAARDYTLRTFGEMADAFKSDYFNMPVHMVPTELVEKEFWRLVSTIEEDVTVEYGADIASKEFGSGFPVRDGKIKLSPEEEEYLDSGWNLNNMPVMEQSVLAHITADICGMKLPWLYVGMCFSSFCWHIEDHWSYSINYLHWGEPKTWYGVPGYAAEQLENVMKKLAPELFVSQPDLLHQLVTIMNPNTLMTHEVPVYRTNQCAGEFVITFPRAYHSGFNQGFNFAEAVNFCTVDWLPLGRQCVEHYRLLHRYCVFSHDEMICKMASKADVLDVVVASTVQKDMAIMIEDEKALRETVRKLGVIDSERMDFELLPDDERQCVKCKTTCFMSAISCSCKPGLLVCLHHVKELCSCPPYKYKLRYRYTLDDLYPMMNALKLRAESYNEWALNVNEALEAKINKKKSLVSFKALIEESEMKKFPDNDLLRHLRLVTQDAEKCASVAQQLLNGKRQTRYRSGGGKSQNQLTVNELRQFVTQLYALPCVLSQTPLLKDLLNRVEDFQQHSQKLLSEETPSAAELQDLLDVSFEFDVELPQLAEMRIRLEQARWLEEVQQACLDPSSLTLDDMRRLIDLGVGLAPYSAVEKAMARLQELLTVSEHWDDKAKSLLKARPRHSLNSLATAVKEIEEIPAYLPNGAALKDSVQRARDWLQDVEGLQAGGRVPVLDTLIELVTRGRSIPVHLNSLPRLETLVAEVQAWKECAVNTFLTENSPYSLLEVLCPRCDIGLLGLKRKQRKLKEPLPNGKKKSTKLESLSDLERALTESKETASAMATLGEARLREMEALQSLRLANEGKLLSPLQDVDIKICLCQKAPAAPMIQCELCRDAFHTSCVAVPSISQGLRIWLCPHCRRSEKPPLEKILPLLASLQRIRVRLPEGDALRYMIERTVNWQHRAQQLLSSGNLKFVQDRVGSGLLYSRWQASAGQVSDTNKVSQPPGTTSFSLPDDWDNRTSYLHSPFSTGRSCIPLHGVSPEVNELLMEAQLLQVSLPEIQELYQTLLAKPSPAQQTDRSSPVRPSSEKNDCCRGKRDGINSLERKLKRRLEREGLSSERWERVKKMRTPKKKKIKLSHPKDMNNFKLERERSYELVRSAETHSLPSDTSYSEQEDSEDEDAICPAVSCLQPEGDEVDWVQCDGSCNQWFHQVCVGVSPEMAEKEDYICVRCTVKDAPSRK
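qHTS format, multiple compound concentrations. Buffer 50 mM HEPES pH 7.5/0.01% Tween-20; 200 nM KDM5BΔAP final; 10 min compound preincubation; substrate-mix levels 12.5 µM peptide, 25 µM α-KG, 0.25 mM NAD⁺; 30 min RT; ΔRFU.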
A number is an active result; – = inactive; [ ] = another dose, or the depositor's remark.

SMILES	KDM5B inhibitor
Fc1ccc(CNC(=S)Nc2ccc(Br)cc2)cc1	–
Cc1cc2nc(-c3cccc(NC(=O)c4ccccc4[N+](=O)[O-])c3)oc2cc1C	–
CCCc1ccc(S(=O)(=O)NC2CCN(c3ccc(=O)n(CC4CC4)n3)CC2)cc1	28.2µM
Cc1cc(C(=O)NCCCN2CCCCCC2=O)c2ccc(F)cc2n1	–
Cc1cc(CNC(=O)CC2C=CS(=O)(=O)C2)c2[nH]c(-c3ccccc3)c(C)c2c1 (stereo not drawn)	28.2µM
Cc1ncsc1C(=O)N1CCCn2nc(C)c(-c3ccccc3-c3ccccc3)c21	–
COc1ncccc1-c1nccc2c(=O)cc(-c3ccncc3)oc12	–
Cc1ccc(CN2CCC(Oc3ccc(C(=O)NCc4ccccn4)cc3)CC2)o1	–
CCOc1ccc(S(=O)(=O)Nc2nc3ccccc3nc2N2CCCC2)cc1	–
Cc1ccc(CNC(=O)N2CCCCCCNC(=O)[C@@H]3C[C@@H](C(=O)NCCc4cnc[nH]4)C[C@@H]32)cc1	–
CN(C)Cc1nnc(C2CC(NC(=O)c3ccn(C)c(=O)c3)C2)n1C (stereo not drawn)	32µM
COc1ccc(-c2nc(Cn3c(-c4ccc(Cl)cc4)nc(C)c(CCO)c3=O)c(C)o2)cc1	–
O=C(Cc1n[nH]c(=O)c2ccccc12)NC(c1ccccc1)C1CC1 (stereo not drawn)	–
Cc1ccc(N2CC(c3noc(-c4ccncc4)n3)CC2=O)cc1 (stereo not drawn)	–
O=C(CCc1nc2ccccc2o1)NC1CCCCC1	–
O=C(Cn1ccc2ccc(Br)cc21)NCCCO	–
N#Cc1nc(-c2ccc(Cl)cc2)oc1N1CCCC1	–
Cc1noc2c(NCc3ccccc3)cc(-c3cccnc3)nc12	–
O=C(CN1C(=O)NC2(CCOc3ccccc32)C1=O)c1c[nH]c2ccccc12 (stereo not drawn)	–
O=C(NCc1c[nH]c2ncccc12)c1cccc2[nH]ccc12	35.5µM
Cc1ccc(CN2CCC(CNc3nccc(-c4ccccn4)n3)CC2)o1	28µM
Cc1[nH]c2ccc(C(=O)N3CCC(C(=O)NCC(C)(C)CN(C)C)CC3)cc2c1C	–
CC(C)(Oc1ccc(Cl)cc1)C(=O)N1CCN(c2nccs2)CC1	–
CCCCN1CCc2[nH]cnc2C1c1cc(C)ccc1F (stereo not drawn)	–
O=c1c2cc(-c3ccc(F)cc3)nn2ccn1CC(O)c1ccc(F)cc1 (stereo not drawn)	20µM
SMILES	KDM5B inhibitor
Cc1ccc(C#N)c(N2CCCC(c3n[nH]c(=O)n3-c3ccccc3)C2)n1 (stereo not drawn)	32µM
Cc1cccc(CN2CCN(C(=O)c3cnc4ccccn4c3=O)CC2=O)c1	31.6µM
CN(Cc1ccc(Br)cc1)C(=O)CN1CCCC1c1ccc2c(c1)OCCO2 (stereo not drawn)	–
Cc1ccc(S(=O)(=O)NCCc2nnc3ccc(SCc4cc(C)ccc4C)nn23)cc1	–
CC1(C(=O)NCC2CCCO2)CCc2cnc(NCc3ccccc3)nc21 (stereo not drawn)	39.8µM
O=C(NCc1ccncc1)c1nc2c(o1)CCN(CCCc1ccccc1)CC2	–
Cc1cc(NC(=O)C(C)Sc2nnc(C)n2-c2ccccc2C)no1 (stereo not drawn)	–
Cc1ccc(/C=N/NC(=O)C2CC2)s1	–
CCCN(Cc1nc2cc(Cl)ccc2c(=O)[nH]1)C(=O)c1cc(OC)c(OC)c(OC)c1	–
CC(C)(C)c1[nH]c2ccc(Br)cc2c1C=O	–
CC(=O)c1ccc(OC(=O)c2cnc(C)cn2)cc1	–
O=C(CCc1ncc(-c2c(F)cccc2F)o1)Nc1ccccc1F	–
COc1cccc(NC(=O)Cn2c(N3CCN(c4ccccc4)CC3)nc(C)cc2=O)c1	–
O=C(c1ccccc1F)N(Cc1ccco1)C1CC1	–
Cc1cc(C)nc(CC#N)n1	–
N#Cc1ccc(CN(Cc2ccccc2)Cc2ccco2)cc1	–
Cc1nnc2ccc(-c3cccc(NC(=O)c4ccc(Br)o4)c3)nn12	–
CCc1noc(C)c1C(=O)Nc1sc(Cc2ccccc2)cc1C(=O)OC	–
CCN(Cc1ccc(C)o1)C(=O)c1ccc2nc(-c3ccc(F)cc3)cn2c1	28.2µM
Cc1cccc(C(=O)Nc2c(NCC3CCCCC3)c3ccccc3oc2=O)c1	–
Cc1ccc(NCC(=O)Nc2cc(Cl)ccc2-n2cncn2)cc1F	–
c1cc(N2CCCCC2)ccc1-c1n[nH]c(C2CCOC2)n1 (stereo not drawn)	22.4µM
CCOc1ccc(N(Cc2cc3cc(OC)ccc3[nH]c2=O)C(C)=O)cc1	–
CCOC(=O)C(NC(=O)C1Cc2ccccc2C(=O)O1)C(=O)OCC (stereo not drawn)	–
Cc1ccc(NC(=O)c2nn(-c3ccccc3)c(=O)c3ccccc23)c(F)c1	–
SMILES	KDM5B inhibitor
COc1ccc(Cl)cc1C(C(=O)O)N1CCCN(c2ncccn2)CC1 (stereo not drawn)	28.2µM
O=C(c1ccc(N2CCCN(Cc3ccc(Cl)cc3)C2=O)cc1)N1CCOCC1	–
CC(C)OC(=O)N1CCC(COc2cnc3c(ccn3CC(N)=O)c2)CC1	40µM
COc1cccc(C(=O)N2CCCC(c3[nH]ccc3C(N)=O)C2)c1OC (stereo not drawn)	–
COC(=O)CNC(=O)c1cc(-c2ccccc2Cl)nc2ccc(Br)cc12	–
CNC(=O)[C@@H]1CN(C(=O)c2cc3ccccc3[nH]2)C[C@H]1COC	–
Cc1nc(NC(C)C)sc1C(=O)NCc1ccncc1	–
Cc1ccc(CNC(=O)Cn2c(N3CCc4ccccc4C3)nc(C)cc2=O)cc1	28µM
CC(=O)c1cccc(NC(=O)CSc2nnc3ccc(-c4ccc(Br)cc4)nn23)c1	–
Cc1ccc(CN(C)Cc2ccccc2)o1	–
O=C(CCC1CCN(c2cc(NC3CC3)ncn2)CC1)Nc1ccccc1	–
O=C(NCc1nnc2ccc(-c3ccccc3)nn12)c1ccc(Cl)cc1	28.2µM
CC(=O)c1cccc(NC(=O)C2CC3CCCC(C2)C3=O)c1 (stereo not drawn)	–
O=C(Cc1cccs1)NCCc1csc(-c2ccccc2)n1	–
COc1ccc(OC)c(CNC(=O)c2nccnc2N)c1	–
O=C(Nc1ccc2n(c1=O)C[C@H]1C[C@@H]2CN(C(=O)c2ccc(-c3ccccc3)cc2)C1)c1ccco1	–
Cc1cccc(N2CCN(C(=O)c3cnc4c(C)cccn4c3=O)CC2C)c1 (stereo not drawn)	–
CCC(C(=O)Nc1sccc1C#N)c1ccccc1 (stereo not drawn)	–
COC(=O)C1=C(C)N(c2ccc3c(c2)OCO3)C(=O)NC1c1cc(Br)ccc1OC (stereo not drawn)	–
O=C(NCCc1noc(C2CCCO2)n1)c1cnc(-c2cccnc2)nc1 (stereo not drawn)	–
CS(=O)(=O)N1CCCC(C(=O)NCCN2CCc3ccccc3C2)CCNC(=O)CC1 (stereo not drawn)	–
Cc1ccc2nc(/C(C#N)=C\c3ccc(O)cc3)[nH]c2c1	–
COc1cccc(/C=C(/C#N)c2ccc(C(F)(F)F)cn2)c1	–
CCc1cccc2c(C(=O)O)cc(-c3cccnc3)nc12	–
CC(NC(=O)c1ccccc1I)C1CC2CCC1C2 (stereo not drawn)	–
COc1cc(C(C)=O)ccc1OS(=O)(=O)c1ccc2c(c1)CCC2	–
C=CCNC(=O)c1ccc(Cn2ccn3nc4c(c3c2=O)CCCC4)cc1	–
